The structures appear in SMILES notation. This is part of a sample that, as a whole, favours compounds with a hit. Of some 83,000 tested, about 20% had one in any assay.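 Cell lines were cultured in 96-well plates, exposed to a single compound concentration, and assessed for percent growth 48 hours later.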 A number with no mark means an inactive call. The calls were made as follows: active = growth percent below 10; inactive = the rest.

The assay deals with HL-60(TB) leukemia. Put plainly: NCI-60 one-dose screen, 48 h (100 = growth as untreated, 0 = no growth, -100 = all killed). The settings on record: 10 µM unless noted.
Take `Cn1cnc([N+](=O)[O-])c1Sc1nc(N)nc2nc[nH]c12`: the growth is 59.9%.

For `N#C/C(=C\c1ccc(-c2ccc(Br)cc2)o1)c1nc(-c2ccco2)cs1`, the growth is 89.3%.

Turning to `COc1ccc(C2=Cn3c(CCC(=O)c4nc5ccccc5[nH]4)nnc3SC2)cc1`, the growth was 95.6%.
